Measurements taken from PubChem BioAssay (Tox21).
Records with an inconclusive call do not appear. Entries that show only a call come without a potency. Calls of active or inactive are those of the source. Calls follow the shape of the dose curve; as a rule, active = well fitted cell-killing curve with a large enough effect in the repeat runs; inconclusive = weak or mixed curves, or effect the other way; inactive = flat fitted curve, though single readings scatter.
Potency is read from the fitted curve at half-maximal effect.

Assay: qHTS RealTime-Glo MT Cell Viability Assay in HEK293 cells - 32 hour (AID 1224868); also: nearly all actives have a fitted effect of over 50% in size
Details: RealTime-Glo luminescence; series mostly up to 76.8 µM
Excerpt: National Center for Advancing Translational Sciences [NCATS]
NIH Chemical Genomics Center [NCGC]
U.S. Environmental Protection Agency [EPA]
National Institutes of Environmental Health Sciences [NIEHS]
National Toxicology Program [NTP]
U.S. Food and Drug Administration [FDA]
Measure of cell viability is critical in the cell-base assay. Analysis of cell viability is necessary for the characterization of cell responses to cytotoxic drugs and environmental stress. A RealTime-Glo MT Cell Viability Assay to monitor cell viability in real time of continues cell culture during 40 hours of compound treatment was used to screen Tox21 10K library compounds in Hek293 cells. The RealTime-Glo MT Cell Viability Assay is a nonlytic, homogeneous, bioluminescent method to measure cell viability in real time using a simple, plate-based method. The assay involves adding NanoLuc luciferase and a cell-permeant prosubstrate to cells in culture. Viable cells reduce the proprietary prosubstrate to generate a substrate for NanoLuc luciferase. This substrate diffuses from cells into the surrounding culture medium, where it is rapidly used by the NanoLuc Enzyme to produce a luminescent signal. The signal correlates with the number of viable cells, making the assay well suited for cytotoxicity studies.
Tox21 Assay Protocol Summary:
The mixture of Hek293 cell suspension and reagents were dispensed at 600cells/6 ul/well in 1536-well tissue culture treated black solid bottom plates using a Multidrop dispenser. After the assay plates were incubated at a 37 C/5% CO2 incubator for 5 hours, 23 nL of compounds dissolved in DMSO, positive and negative controls was transferred to the assay plate by a pintool work station. The plates were incubated at 37 C for 40 hours. The luminescence intensity were measured at 0h, 8h, 16h, 24h, 32h and 40h time points using ViewLux plate reader during compound treatment.
With `O=c1ssc(Cl)c1Cl` the Potency was 15.5 µM (active).
In the case of `O=C(CCCN1CCC2(CC1)C(=O)NCN2c1ccccc1)c1ccc(F)cc1`, the Potency is reported as 9.52 µM (active).
In the case of `Oc1ccc(C2(c3ccc(O)cc3)c3ccccc3-c3ccccc32)cc1`, the Potency is reported as 43.6 µM (active).
For `N#CCCSCCC#N`, the Potency was “inactive”.
For `C=CCOC(N)=O`, the Potency was “inactive”.
With `CCOC(=O)CC(=O)CCl` the Potency was 43.6 µM (active).
In the case of `Clc1ccc(Oc2ccccc2)cc1`, the Potency is reported as “inactive”.
With `Cc1cc(C)cc(OP(=O)(Oc2cc(C)cc(C)c2)Oc2cc(C)cc(C)c2)c1` the Potency was “inactive”.
With `O=C(NC(=O)c1c(F)cccc1F)Nc1cc(Cl)c(OC(F)(F)C(F)F)c(Cl)c1` the Potency was “inactive”.
With `CC1CCC(C(C)C)C(OC(=O)c2ccccc2N)C1` (stereo not given) the Potency was 38.4 µM (active).
In the case of `CC(C)N1C(=O)N(c2ccccc2)CSC1=NC(C)(C)C`, the Potency is reported as 21.9 µM (active).
With `CCCCCCCCCCCCCN1CC(C)OC(C)C1` (stereo not given) the Potency was “inactive”.
With `Nc1ccc(Cc2ccc(N)c(Cl)c2)cc1Cl` the Potency was 26.6 µM (active).
For `O=[N+]([O-])c1cc(C(F)(F)F)c(Cl)c([N+](=O)[O-])c1Cl`, the Potency was 5.49 µM (active).
For `ClC1=C(Cl)C2(Cl)C3C(Cl)C(Cl)CC3C1(Cl)C2(Cl)Cl` (stereo not given), the Potency was 48.8 µM (active).
With `O=c1oc2ccccc2c(O)c1Cc1c(O)c2ccccc2oc1=O` the Potency was “inactive”.
With `N#CCCC(Br)(C#N)CBr` (stereo not given) the Potency was 21.9 µM (active).
For `CCCCCCCCCCCCCCC(Br)C(=O)O` (stereo not given), the Potency was “inactive”.
For `COP(=O)(CCC(=O)NCO)OC`, the Potency was “inactive”.
In the case of `N#Cc1ccccc1Cl`, the Potency is reported as “inactive”.
In the case of `CCN`, the Potency is reported as “inactive”.
In the case of `C[C@@H](Oc1ccc(Cl)cc1Cl)C(=O)O`, the Potency is reported as “inactive”.
With `COS(=O)(=O)c1ccc(C)cc1` the Potency was “inactive”.
For `CN(C)CCc1c[nH]c2cccc(O)c12`, the Potency was “inactive”.
For `FC(F)(F)c1cccc(C2=CCN(CCc3ccc4ccccc4c3)CC2)c1`, the Potency was “inactive”.
For `[Hg+2].[I-].[I-]`, the Potency was 3.09 µM (active).
With `CCCCOCN(C(=O)CCl)c1c(CC)cccc1CC` the Potency was “inactive”.
With `CCC(C)c1cc(C(C)(C)C)cc(-n2nc3ccccc3n2)c1O` (stereo not given) the Potency was “inactive”.
With `CCC[CH2][Sn]([CH2]CCC)([CH2]CCC)[O]C(=O)c1ccccc1` the Potency was 0.389 µM (active).
With `CN(CCCC(=O)c1cccnc1)N=O` the Potency was “inactive”.
For `CC1(C)CN=C(NN=C(/C=C/c2ccc(C(F)(F)F)cc2)/C=C/c2ccc(C(F)(F)F)cc2)NC1`, the Potency was 38.9 µM (active).
In the case of `CC(C)CC(C)(c1ccc(O)cc1)c1ccc(O)cc1`, the Potency is reported as 39 µM (active).
With `CCC(C)c1cc([N+](=O)[O-])cc([N+](=O)[O-])c1OC(=O)C=C(C)C` (stereo not given) the Potency was 21.9 µM (active).
For `CCOP(=S)(OCC)OC(Cl)C(Cl)(Cl)Cl` (stereo not given), the Potency was “inactive”.
With `Oc1ccccc1Br` the Potency was “inactive”.
With `[Cl][Sn]([c]1ccccc1)([c]1ccccc1)[c]1ccccc1` the Potency was 0.262 µM (active).
For `Oc1c(Cl)c(Cl)cc(Cl)c1Cl`, the Potency was 47.6 µM (active).
For `c1ccc(OCC2CO2)cc1` (stereo not given), the Potency was “inactive”.
For `ClC1=C(Cl)[C@]2(Cl)[C@@H]3[C@@H](Cl)[C@@H](Cl)C[C@@H]3[C@@]1(Cl)C2(Cl)Cl`, the Potency was “inactive”.
For `Nc1c(Oc2ccccc2)cc(O)c2c1C(=O)c1ccccc1C2=O`, the Potency was 19 µM (active).
